Rows were chosen to be rich in hits. Some 2.4% of all compounds tested hit in one or more screens of this group.
D2 antagonist: HTS Assay for Allosteric Antagonists of the Human D2 Dopamine Receptor: Primary Screen for Antagonists; HEK293 TREx D2 cells, calcium flux, dopamine EC80; inhibition, % at 10 µM; 340,000 tested, 2% active; in the data active means inhibition above about 30%; inactive means below that, where a call was filed; further: 0% is about no effect
Target sequence (P14416 whole entry, looked up): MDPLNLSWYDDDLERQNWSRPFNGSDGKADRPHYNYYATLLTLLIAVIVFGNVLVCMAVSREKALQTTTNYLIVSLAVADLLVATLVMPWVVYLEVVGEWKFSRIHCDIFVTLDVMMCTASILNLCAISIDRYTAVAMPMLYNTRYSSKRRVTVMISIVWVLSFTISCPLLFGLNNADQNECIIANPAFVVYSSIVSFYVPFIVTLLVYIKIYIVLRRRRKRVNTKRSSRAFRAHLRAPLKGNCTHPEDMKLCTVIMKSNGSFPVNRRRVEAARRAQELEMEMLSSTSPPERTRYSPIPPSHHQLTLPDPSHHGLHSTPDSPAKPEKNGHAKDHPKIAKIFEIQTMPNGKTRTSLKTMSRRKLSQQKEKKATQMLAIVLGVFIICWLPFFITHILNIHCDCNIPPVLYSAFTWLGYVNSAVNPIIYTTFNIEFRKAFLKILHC
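In this primary screen, negative modulation is detected by tracking calcium flux after an EC80 dopamine challenge in inducible HEK293 T-REx D2 cells preexposed to test compound for 180 s.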
D2 PAM-1: Beta-Arrestin HTS for Positive Allosteric Modulators of the Human D2 Dopamine Receptor: Potentiators. D(2) dopamine receptor (Homo sapiens), P14416. DiscoveRx D2 beta-arrestin cells, luminescence, 90 min; 100% = 57 uM dopamine signal. potentiation, % (no concentration beside the values). 360,000 tested, 0.23% active. AID 624464, 2012; in the data active means potentiation above about 50%; inconclusive means mostly about 30% to 49%
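PathHunter D2 cells, attached overnight at 37 deg C, received compound in DMSO plus dopamine at EC20 (50 nM final) for 90 min at 37 deg C. Beta-arrestin recruitment was read as luminescence after 1 h with detection reagent at ambient temperature.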
D2 ag-1: Beta-Arrestin HTS for Positive Allosteric Modulators of the Human D2 Dopamine Receptor: Agonists; D(2) dopamine receptor (Homo sapiens), P14416; DiscoveRx PathHunter D2 beta-arrestin, luminescence, 90 min; 100% = 57 uM dopamine signal; activation, % (test concentration not listed); 360,000 tested, 0.084% active; AID 624465, 2012; in the data active means activation above about 40%; inconclusive means between about 15% and that limit
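DiscoveRx PathHunter D2 beta-arrestin cells (2,100/well) attached overnight, then compound-stimulated 90 min at 37 C in HBSS/10 mM HEPES/0.1% Tween-20 buffer; beta-galactosidase complementation read by luminescence after 1 h at ambient temperature. Dopamine 57 uM final (EC100) as control.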
D2 PAM-2: HTS Assay for Positive Allosteric Modulators of the Human D2 Dopamine Receptor: Primary Screen for Potentiators; D(2) dopamine receptor (Homo sapiens), P14416; HEK293 T-REx D2, calcium flux, EC20 dopamine potentiation; potentiation, % at 10 µM; 340,000 tested, 0.34% active;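 active means potentiation over 3 SD above the plate norm, cut at about 30% in these data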; further: 0% is about no effect
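Potentiation of an EC20 dopamine calcium response is measured in a force-coupled, tetracycline-inducible Hek293 Trex D2 line. Compound-only kinetic reads over 180 s flag agonists before dopamine addition.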
D2 ag-2: HTS Assay for Allosteric Agonists of the Human D2 Dopamine Receptor: Primary Screen for Agonists | HEK293 T-REx D2 cells, calcium flux agonist mode | activation, % at 2 µM | 340,000 tested, 0.53% active;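 active means activation over 3 SD above normal in the single-dose calcium agonist read, cut at about 30% in these data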; further: 0% is about no effect
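Agonism scored from kinetic calcium signal (1 read/sec, 180 s) following compound pin transfer, after a 10 s baseline. Cells: HEK293 Trex line expressing inducible D2 receptor coupled to calcium, dye-loaded after overnight culture at 30 C.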
An asterisk follows results filed as active; u = inconclusive; x = no result given.

SMILES	D2 antagonist	D2 PAM-1	D2 ag-1	D2 PAM-2	D2 ag-2
COc1ccc(-c2noc(CCC(=O)NCCCN3CCC(Cc4ccccc4)CC3)n2)cc1	x	-40.5	0.0	x	x
Cc1nc2nc(NCc3ccccc3Cl)[nH]n2c(=O)c1Cc1ccccc1	x	x	x	4.3	-1.0
CCc1cc2c(=O)oc(-c3ccc(Br)cc3)nc2s1	32.8*	-6.3	-3.4	10.5	-1.4
O=C(NCc1ccc2c(c1)OCO2)C1CCC(CNS(=O)(=O)c2cccc3nsnc23)CC1 (configuration not stated)	35.0*	0.6	-5.5	-1.0	-0.8
CCc1ccc(C2CC(c3ccccc3)n3ncnc3N2)cc1 (configuration not stated)	42.1*	-2.7	3.0	-0.1	2.2
CC1=C(C(=O)Nc2ccc(C)cc2C)C(c2ccccc2)n2ncc(C(=O)Nc3ccccc3)c2N1 (configuration not stated)	x	x	x	-6.2	-0.6
COc1ccc(-c2cn3c(n2)sc2cc(C(=O)NCC(C)c4ccccc4)ccc23)cc1 (configuration not stated)	x	x	x	-2.2	4.7
Cc1cc(S(=O)(=O)N2CC(=O)N(CCc3ccccc3)C(=O)C2)ccc1F	-2.0	-3.2	-2.7	31.4*	0.1
COc1ccc(C(=O)NCc2ccccc2CN2CCCC2)cc1S(=O)(=O)N1CCOCC1	45.2*	-16.8	-6.7	-23.1	0.3
Cc1ccccc1CN1c2ccccc2-c2nc(SCC(=O)c3ccccc3)ncc2S1(=O)=O	x	x	x	-5.3	0.1
CCOC(=O)c1c(CN2CCCCC2)oc2ccc(O)cc12	-1.3	-19.9	-4.3	-7.3	2.7
CC1CCN(CC(O)CN2c3ccccc3Sc3ccccc32)CC1 (configuration not stated)	70.9*	-56.1	-6.0	-26.3	-1.9
COc1ccc(C2=Nn3c(nnc3-c3ccccn3)SC2)cc1OC	-15.1	-3.7	-4.6	13.9	1.7
CC(=O)Oc1ccc(N2C(=O)CCC2=O)cc1	-0.4	1.0	-4.1	-2.4	0.3
Cc1cc(Cl)ccc1NC(=O)CCS(=O)(=O)c1ccc2c(c1)CC(C)N2C(=O)C1CC1 (configuration not stated)	x	x	x	-22.0	x
Cc1cc(=O)n2nc(N3CCCC(C(=O)NCc4ccco4)C3)sc2n1 (configuration not stated)	36.3*	-6.3	1.0	-6.6	0.6
O=[N+]([O-])c1ccc(N2CCN(Cc3ccc([N+](=O)[O-])o3)CC2)cc1	18.7	5.8	10.8	-8.0	0.7
O=C(Cn1c(=O)n(Cc2ccc(C(=O)NCc3ccc4c(c3)OCO4)cc2)c(=O)c2ccccc21)Nc1cccc(Cl)c1	x	x	x	15.6	1.5
O=C(NCc1ccco1)c1ccc(S(=O)(=O)N2CCCc3ccccc32)cc1	40.0*	-4.0	1.1	-13.2	2.9
CCOC(=O)c1ccc(NC(=O)N2CCN(C3CCCCC3)CC2)cc1	34.4*	-15.3	-0.7	-2.7	-0.8
Cc1cc(S(=O)(=O)N2CCN(c3ccccn3)CC2)ccc1F	33.0*	0.5	0.4	-5.3	-0.2
Cc1c(Nc2c3ccccc3nc3ccccc23)c(=O)n(-c2ccccc2)n1C	0.5	5.7	0.2	-4.2	0.2
CCCCOc1cccc(C(=O)N(Cc2ccc(Br)o2)C2CCS(=O)(=O)C2)c1 (configuration not stated)	x	x	x	7.7	0.4
COc1ccc(N2CCN(CCOc3ccc4c(C)cc(=O)oc4c3)CC2)cc1	72.3*	-41.9	-1.0	-33.5	1.2
C=CCNC(=S)NNC(=O)c1ccc(OCCC)cc1	5.6	-7.6	-5.2	-4.0	-1.0
SMILES	D2 antagonist	D2 PAM-1	D2 ag-1	D2 PAM-2	D2 ag-2
O=C(CCN1CCN(c2ccccc2F)CC1)c1ccc(Br)cc1	34.1*	-12.6	0.9	-18.5	10.0
O=C(Nc1ccccc1C(F)(F)F)c1cc2nc(-c3ccccc3)cc(-c3ccccc3)n2n1	x	x	x	-4.6	x
O=C(CCn1ccc2cc(S(=O)(=O)N3CCCC3)ccc21)NCc1ccccc1Cl	x	x	x	-5.2	0.5
O=C(Nc1ccc(C(=O)OCc2cc(=O)n3c4c(sc3n2)CCCC4)cc1)c1cccc(F)c1	x	x	x	-1.8	-1.6
CCCc1cc(C(=O)Nc2cccc(Cl)c2)no1	33.1*	-15.7	-6.1	-24.3	0.8
COc1ccc2c(c1)NC1(O)c3ccccc3C(=O)C21O (configuration not stated)	32.3*	0.5	-1.6	-7.9	-0.4
COc1cc(OC)cc(N(C(=O)c2snc(C(N)=O)c2N)C(C(=O)NCC2CCCO2)c2ccc(C)o2)c1 (configuration not stated)	11.3	x	x	34.6*	0.2
CC1(C)C=C(c2ccc(C=O)s2)CC(C)(C)N1C=O	19.2	-13.6	1.5	10.0	-0.3
CCc1cccc(N2C(=O)N(CC(=O)NCc3cccc(OC)c3OC)c3ccccc3S2(=O)=O)c1	x	x	x	-9.0	1.0
O=C(NCc1ccccc1CN1CCCC1)c1cc2cc(Cl)ccc2o1	39.9*	-2.7	5.5	-18.6	0.3
COc1ccc(NS(=O)(=O)c2ccc(NC(=O)c3ccccn3)cc2)cc1	-0.9	-0.4	12.5	73.2*	-0.3
COc1ccc(NC2=Nc3ccccc3CC2)cc1	46.2*	-27.8	-1.6	-38.7	1.6
COc1ccc(NC(=O)CSC2=Nc3ccccc3C3=NC(Cc4ccccc4)C(=O)N23)cc1Cl (configuration not stated)	x	x	x	2.4	-0.7
Cn1c(NCCCCO)nc2c1c(=O)n(Cc1ccc(Cl)cc1)c(=O)n2C	x	x	x	-7.8	0.1
CCC(=O)N1c2ccc(S(=O)(=O)CCC(=O)NCCC3=CCCCC3)cc2CC1C (configuration not stated)	30.9*	-34.6	-0.1	-14.2	-0.4
CCOc1cc(/C=N\Nc2nc(Nc3ccccc3)nc(N3CCOCC3)n2)ccc1OC(=O)c1ccco1	x	64.7*	u	x	x
COc1ccc(-c2csc(NCc3ccco3)n2)cc1	-9.7	-9.3	-5.7	8.3	-0.3
Cc1c(Cl)cccc1-n1ncc(C(=O)NCc2cccs2)c1C1CCN(C(=O)OC(C)(C)C)CC1	x	x	x	5.0	0.0
COc1cc(NC(=O)c2cc3nc(-c4ccccc4)cc(-c4ccccc4)n3n2)c(OC)cc1Cl	x	x	x	-7.2	0.6
Cn1nc(C(F)(F)F)c(-c2ccccc2)c1NC(=O)c1ccco1	-8.4	-16.9	-4.0	1.2	0.0
CCC(C)Sc1nc2c(c(=O)n1C)SC(C)C2 (configuration not stated)	-4.1	0.6	-0.9	52.3*	-0.7
CCOC(=O)c1ccccc1NC(=O)CSc1cn(CC(=O)N2CCCCCC2)c2ccccc12	x	x	x	x	0.1
COc1ccc(C(=O)O)c(OC)n1	30.1*	-5.4	-6.2	-7.2	-1.7
CC1(NC(=O)C2CCCCC2)CCS(=O)(=O)C1 (configuration not stated)	42.0*	0.0	-18.1	-3.2	1.8
